PubChem BioAssay
For part of these data: Entries with a potency or affinity are not part of this list. The source made the active and inactive calls. Unless noted, how the calls were made is not given here.

How the values were obtained:
[1] = antimalarial activity against Dd2 strain (AID 2302;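 active means growth inhibition above 50% at the single 2 µM test dose, taken to imply half-maximal potency below 2 µM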;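 further: 0% = DMSO untreated growth and 100% = chloroquine plus artemisinin killed control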); settings: P. falciparum Dd2 in RBCs, LDH growth readout, 72 h; at 2 µM; active compounds read high
[2] = HepG2 cytotoxicity, primary screen, cytotoxicity control for P. falciparum antimalarial project, cell-based, ATP luminescence (AID 2303;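 active means inhibition above 50%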;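 further: 0% = DMSO wells and 100% = digitonin-killed cells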); settings: HepG2 viability, 24-48 h, at 10 µM, active compounds read high
[3] = target: L-lactate dehydrogenase (Plasmodium falciparum (isolate CDC / Honduras)) (UniProt Q27743); assay: PfLDH activity inhibition – cell lysate, 3D7 strain, counter-screen for P. falciparum growth inhibition project (AID 2304);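 further: 0% = vehicle and 100% = reference inhibitor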; settings: P. falciparum 3D7 crude extract, LDH APAD/NBT absorbance; at 2 µM; active compounds read high
[4] = inhibition of 3D7 malaria parasite growth – strain 3D7 (AID 2306);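 further: 0% = DMSO wells and 100% = chloroquine plus artemisinin control wells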; settings: P. falciparum 3D7 erythrocytic growth, LDH absorbance, 72 h; at 2 µM; active compounds read high
[5] = target: Calcium-dependent protein kinase 1 (Plasmodium falciparum (isolate 3D7)) (UniProt P62344); assay: PfCDPK1 kinase inhibitors, biochemical, TCAMS library (AID 1159585; cut-off not given, nearly all actives have IC50 up to about 0.98 µM;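 further: inhibitors leave more ATP so luminescence rises with inhibition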); settings: recombinant PfCDPK1, Kinase-Glo ATP depletion luminescence
[6] = target: Plasmodium falciparum protein kinase 6 (PK6, PF3D7_1337100) (UniProt Q8IDW1); assay: PfPK6 kinase inhibitors, biochemical, TCAMS library (AID 1159586); settings: recombinant PfPK6, Kinase-Glo ATP depletion luminescence
[7] = target: Protein kinase 7 (PK7), Plasmodium falciparum 3D7 (PF3D7_0213400) (UniProt Q7YTF7); assay: inhibition of Plasmodium PK7 catalytic activity – biochemical, TCAMS antimalarial set, Kinase-Glo luminescence (AID 1159587); settings: recombinant PfPK7, Kinase-Glo ATP depletion luminescence
[8] = target: Calcium-dependent protein kinase 4 (Plasmodium falciparum (isolate 3D7)) (UniProt Q8IBS5); assay: PfCDPK4 kinase inhibitors, biochemical, TCAMS library (AID 1159588; cut-off not given, nearly all actives have IC50 up to about 0.91 µM); settings: recombinant PfCDPK4, Kinase-Glo ATP depletion luminescence
Sequence of Calcium-dependent protein kinase 4 (Plasmodium falciparum (isolate 3D7)) (Q8IBS5 whole entry, looked up): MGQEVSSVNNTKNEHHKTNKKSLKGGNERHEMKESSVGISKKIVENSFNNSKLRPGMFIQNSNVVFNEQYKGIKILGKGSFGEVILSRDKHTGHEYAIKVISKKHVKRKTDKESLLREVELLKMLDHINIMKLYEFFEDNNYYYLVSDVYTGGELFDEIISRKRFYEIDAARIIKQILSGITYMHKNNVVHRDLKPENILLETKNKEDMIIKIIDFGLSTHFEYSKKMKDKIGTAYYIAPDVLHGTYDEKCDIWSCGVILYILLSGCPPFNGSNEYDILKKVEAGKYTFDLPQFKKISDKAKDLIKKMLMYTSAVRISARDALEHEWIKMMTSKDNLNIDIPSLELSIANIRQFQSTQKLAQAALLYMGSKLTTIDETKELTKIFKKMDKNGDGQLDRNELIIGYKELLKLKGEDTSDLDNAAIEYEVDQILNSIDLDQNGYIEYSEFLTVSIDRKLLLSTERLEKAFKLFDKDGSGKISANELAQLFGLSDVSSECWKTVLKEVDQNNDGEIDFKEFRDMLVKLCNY

Sequence of Protein kinase 7 (PK7), Plasmodium falciparum 3D7 (PF3D7_0213400) (Q7YTF7 1-343): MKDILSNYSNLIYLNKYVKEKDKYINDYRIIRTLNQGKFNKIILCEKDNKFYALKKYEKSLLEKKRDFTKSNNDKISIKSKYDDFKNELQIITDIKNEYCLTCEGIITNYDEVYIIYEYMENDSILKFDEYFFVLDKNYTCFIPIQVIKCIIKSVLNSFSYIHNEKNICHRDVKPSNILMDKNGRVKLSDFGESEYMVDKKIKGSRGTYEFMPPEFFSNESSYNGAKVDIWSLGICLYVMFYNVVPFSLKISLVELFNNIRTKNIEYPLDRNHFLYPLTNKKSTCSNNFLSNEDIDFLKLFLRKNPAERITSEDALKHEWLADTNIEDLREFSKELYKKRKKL
Sequence of L-lactate dehydrogenase (Plasmodium falciparum (isolate CDC / Honduras)) (Q27743 whole entry, looked up): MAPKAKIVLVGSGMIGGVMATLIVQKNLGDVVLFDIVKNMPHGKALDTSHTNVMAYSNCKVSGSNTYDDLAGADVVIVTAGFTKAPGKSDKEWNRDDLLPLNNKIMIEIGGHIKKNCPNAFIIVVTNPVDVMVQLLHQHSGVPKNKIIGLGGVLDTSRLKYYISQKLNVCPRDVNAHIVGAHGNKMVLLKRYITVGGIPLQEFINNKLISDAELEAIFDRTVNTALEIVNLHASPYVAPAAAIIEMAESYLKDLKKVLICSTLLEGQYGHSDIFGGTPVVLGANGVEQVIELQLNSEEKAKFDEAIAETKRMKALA
Sequence of Plasmodium falciparum protein kinase 6 (PK6, PF3D7_1337100) (Q8IDW1 1-305): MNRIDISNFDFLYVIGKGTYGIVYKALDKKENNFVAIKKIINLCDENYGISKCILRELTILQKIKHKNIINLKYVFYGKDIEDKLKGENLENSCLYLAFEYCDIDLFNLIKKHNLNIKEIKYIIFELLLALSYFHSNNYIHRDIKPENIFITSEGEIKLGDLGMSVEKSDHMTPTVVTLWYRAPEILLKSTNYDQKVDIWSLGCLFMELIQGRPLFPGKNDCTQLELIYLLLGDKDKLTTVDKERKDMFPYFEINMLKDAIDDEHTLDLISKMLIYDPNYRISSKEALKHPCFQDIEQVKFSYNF
Sequence of Calcium-dependent protein kinase 1 (Plasmodium falciparum (isolate 3D7)) (P62344 whole entry, looked up): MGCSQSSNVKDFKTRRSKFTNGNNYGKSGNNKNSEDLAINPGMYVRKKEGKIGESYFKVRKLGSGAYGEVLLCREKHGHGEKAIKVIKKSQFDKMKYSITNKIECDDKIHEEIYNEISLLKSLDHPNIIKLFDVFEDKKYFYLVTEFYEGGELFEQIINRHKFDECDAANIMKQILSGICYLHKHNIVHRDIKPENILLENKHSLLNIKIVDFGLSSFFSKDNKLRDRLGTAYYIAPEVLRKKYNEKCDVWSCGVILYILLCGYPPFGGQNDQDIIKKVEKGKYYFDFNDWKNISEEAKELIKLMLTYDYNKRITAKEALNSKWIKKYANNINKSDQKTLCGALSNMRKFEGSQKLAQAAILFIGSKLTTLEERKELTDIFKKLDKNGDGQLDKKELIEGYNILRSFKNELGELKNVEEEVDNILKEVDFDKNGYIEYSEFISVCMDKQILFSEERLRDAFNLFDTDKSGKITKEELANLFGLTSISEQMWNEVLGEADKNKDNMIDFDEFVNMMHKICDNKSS

Cc1ccc(O)cc1Nc1ccnc2cc(-c3nccs3)ccc12
inactive: inhibition [3] 2% | outcome [5] | outcome [6] | outcome [7] | outcome [8]
active: growth inhibition [1] 83% | inhibition [2] 63% | growth inhibition [4] 102%

CS(=O)(=O)N(CC(O)Cn1c2ccc(Cl)cc2c2cc(Cl)ccc21)c1ccccc1 (stereo not drawn)
active: growth inhibition [1] 98% | growth inhibition [4] 101%
inactive: inhibition [2] 2% | inhibition [3] 0% | outcome [5] | outcome [6] | outcome [7] | outcome [8]

N#Cc1ccc2[nH]cc(C(=O)CCCCCN(Cc3ccccc3)Cc3ccccc3)c2c1
inactive: inhibition [2] 10% | inhibition [3] 2% | outcome [5] | outcome [6] | outcome [7] | outcome [8]
active: growth inhibition [1] 97% | growth inhibition [4] 93%

CN1CCN(CCCNc2ncc3c(-c4ccc(NC(=O)Nc5cc(C(F)(F)F)ccc5F)c(F)c4)nn(C)c3n2)CC1
active: growth inhibition [1] 94% | inhibition [2] 100% | growth inhibition [4] 98%
inactive: inhibition [3] 1% | outcome [5] | outcome [6] | outcome [7] | outcome [8]

COc1ccc2nccc([C@@H](O)CN3CCC(NCCOc4ccccc4[N+](=O)[O-])CC3)c2c1
inactive: inhibition [2] 4% | inhibition [3] -2% | outcome [5] | outcome [6] | outcome [7] | outcome [8]
active: growth inhibition [1] 98% | growth inhibition [4] 100%

COc1cc(Nc2ccnc3cc(-c4ccccn4)ccc23)cc(OC)c1OC
active: growth inhibition [4] 91%
inactive: growth inhibition [1] 0% | inhibition [2] -9% | inhibition [3] -1% | outcome [5] | outcome [6] | outcome [7] | outcome [8]

CCOc1ccc(NC(=O)c2cn3nc(-c4ccc(OCC)cc4)cc3nc2C2CCNCC2)cc1
active: growth inhibition [4] 102%
inactive: growth inhibition [1] 39% | inhibition [2] 36% | inhibition [3] -11% | outcome [5] | outcome [6] | outcome [7] | outcome [8]

CCOc1cc(C)ccc1C1CCN(CCCCNC(=O)c2ccc(NC(=O)c3cc(Cl)cc(Cl)c3)cc2)CC1
active: growth inhibition [1] 78% | growth inhibition [4] 99%
inactive: inhibition [2] 4% | inhibition [3] -5% | outcome [5] | outcome [6] | outcome [7] | outcome [8]

Cc1cnc(-c2ccc(NC(=O)c3coc4ccc(N5C[C@@H](C)N(C)[C@@H](C)C5)cc34)cc2)o1
active: growth inhibition [4] 96%
inactive: growth inhibition [1] 39% | inhibition [2] 18% | inhibition [3] 1% | outcome [5] | outcome [6] | outcome [7] | outcome [8]

O=c1cc(NCCCNCc2ccc3c(c2)OC(F)(F)O3)[nH]c2ccccc12
active: growth inhibition [1] 94% | growth inhibition [4] 100%
inactive: inhibition [2] -9% | inhibition [3] -6% | outcome [5] | outcome [6] | outcome [7] | outcome [8]

CN(CCCN(C)c1cc(NC(=O)c2ccc(F)cc2)ccn1)Cc1cccc(F)c1
inactive: inhibition [2] -5% | inhibition [3] -1% | outcome [5] | outcome [6] | outcome [7] | outcome [8]
active: growth inhibition [1] 60% | growth inhibition [4] 83%

Cc1noc(C)c1-c1cccc(CNCc2cccc(-c3cccc(-c4nc5ccc(F)cc5[nH]4)c3)c2)c1
inactive: inhibition [2] 18% | inhibition [3] 3% | outcome [5] | outcome [6] | outcome [7] | outcome [8]
active: growth inhibition [1] 73% | growth inhibition [4] 103%

CC(C)CC(=O)NC1CCN(Cc2c(-c3cccs3)nc3ccccc3c2C(=O)N[C@@H](C)C2CCCCC2)CC1
inactive: inhibition [2] -3% | inhibition [3] -9% | outcome [5] | outcome [6] | outcome [7] | outcome [8]
active: growth inhibition [1] 97% | growth inhibition [4] 96%

Nc1nc(-c2ccccn2)nc(-n2nc(-c3cccc(C(F)(F)F)c3)cc2N)n1
inactive: inhibition [2] 14% | inhibition [3] -5% | outcome [5] | outcome [6] | outcome [7] | outcome [8]
active: growth inhibition [1] 74% | growth inhibition [4] 87%

Cc1cc(NC2CCCC2)nc(Nc2ccccc2C)n1
inactive: growth inhibition [1] 20% | inhibition [2] -2% | inhibition [3] 2% | outcome [5] | outcome [6] | outcome [7] | outcome [8]
active: growth inhibition [4] 88%

CC1CC(C)CN(S(=O)(=O)c2cc(C(=O)Nc3cccc([N+](=O)[O-])c3)ccc2Br)C1 (stereo not drawn)
inactive: inhibition [2] 1% | inhibition [3] -5% | outcome [5] | outcome [6] | outcome [7] | outcome [8]
active: growth inhibition [1] 68% | growth inhibition [4] 101%

COc1ccc2c(NN=Cc3ccccn3)ccnc2c1
inactive: inhibition [2] 14% | inhibition [3] -2% | outcome [5] | outcome [6] | outcome [7] | outcome [8]
active: growth inhibition [1] 96% | growth inhibition [4] 102%

CC(C)COc1ccc(Cl)cc1Cc1ccc(-c2nc3ccc(F)cc3[nH]2)o1
active: growth inhibition [4] 97%
inactive: growth inhibition [1] 49% | inhibition [2] 35% | inhibition [3] 6% | outcome [5] | outcome [6] | outcome [7] | outcome [8]

COCCNCC(O)Cn1c2ccc(Cl)cc2c2cc(Cl)ccc21 (stereo not drawn)
active: growth inhibition [1] 74% | growth inhibition [4] 95%
inactive: inhibition [2] 15% | inhibition [3] 0% | outcome [5] | outcome [6] | outcome [7] | outcome [8]

CN1CCN(CC(=O)Nc2ccc(-c3ccc(-c4nc5ccc(C(F)(F)F)cc5[nH]4)s3)cc2)CC1
active: growth inhibition [1] 73% | inhibition [2] 84% | growth inhibition [4] 102%
inactive: inhibition [3] 5% | outcome [5] | outcome [6] | outcome [7] | outcome [8]

CCCCCCc1cc2cc(-c3csc(C=Cc4ccccc4)n3)c(=O)oc2cc1O
active: growth inhibition [1] 75% | growth inhibition [4] 96%
inactive: inhibition [2] 17% | inhibition [3] 2% | outcome [5] | outcome [6] | outcome [7] | outcome [8]
